Among the data in PubChem BioAssay (EPA / NIEHS) are AC50 and outcome values, retold here.

What is called AC50 is the midpoint of the concentration-response curve, whichever way the signal moves.

Results filed as inconclusive are left out. Calls of active or inactive are those of the source. The calls were made as follows: active = hit-call score of the fitted dose curve at least 0.9, where 1 is the maximum; inconclusive = response in the unintended direction; inactive = score below 0.9.

The test in a line: ACEA_ER_AUC_viability: ACEA Biosciences xCELLigence Real-Time Cell Analysis on Estrogen Receptor Agonism for Viability (AID 2283782).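 Also: continuous compound exposure with impedance area under curve over 80 h; hit means loss of impedance signal meaning reduced cell growth or viability.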 An outline of the steps:
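T-47D human breast cells in phenol red-free RPMI1640 with 10% charcoal-stripped FBS were dosed with an 8-point 1:4 dilution series from 100 uM top final concentration, in duplicate. Impedance-based growth was followed for 80 h; AUC analysed versus DMSO.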
As to `COC(Cc1ccccc1)OC`, the AC50 is 67 µM (active).
On the same count and under the same terms, to `CC=C(C)C=CC=C(C)C` belongs 50 µM (active).
Take `O=C(O)CCC(=O)O`: the compound was classed as inactive.
As to `CCOC(=O)/C=C\C(=O)OCC`, the AC50 is 82.6 µM (active).
As for `[Cl][Eu]([Cl])[Cl]`, the call was inactive.
With `CC(C)COC(=O)CC(C(=O)OCC(C)C)S(=O)(=O)O` (stereo not drawn), the result was inactive.
`N=C1C=CC(=C(c2ccc(N)cc2)c2ccc(N)cc2)C=C1`: the AC50 was 34.5 µM (active).
In the case of `Cc1cc(C)c(C=O)c(C)c1`, the compound was classed as inactive.
`CC1C(C)(C)C2=C(C(=O)CCC2)C1(C)C` (stereo not drawn): the call was inactive.
With `CCCCCC(=O)OCC`, the compound was called inactive.
On the same count and under the same terms, to `Clc1cccnc1` belongs “inactive”; to `CC(C)CCCCCOC(=O)CS`, “inactive”; to `CC1CCC(C(C)(C)S)C(=O)C1` (stereo not drawn), “inactive”.
As for `CCCCCCCCCCCCC`, the outcome was inactive.
Still for that read-out and setting: to `CCOC(=O)C1=NOC(c2ccccc2)(c2ccccc2)C1` belongs “inactive”; to `Cc1cc(=O)[nH]c(=O)[nH]1`, “inactive”.
Turning to `C=C[Si](OCCOC)(OCCOC)OCCOC`, the result was inactive.
Same read-out and setting: the entry for `O=C(O)CCCC(=O)O` is “inactive”; for `O=C1CCCCCCCCCCC1` it is “inactive”.
Take `CC(c1cc(C(C)(C)C)cc(C(C)(C)C)c1O)c1cc(C(C)(C)C)cc(C(C)(C)C)c1O`: the outcome was inactive.
Regarding `C=C(C)C1CC=C(C)CC1` (stereo not drawn), the outcome was inactive.
As to `CC(C)c1ccc(O)c(C(C)C)c1`, the AC50 is 79.4 µM (active).
Regarding `C=CC(=O)NCOCCCC`, the call was inactive.
As for `CCCCCCCCCCCCc1ccc(O)cc1`, the AC50 was 20 µM (active).
Take `CCCCOCCOCCOC(C)=O`: the compound was called inactive.
As to `Cn1cccc1`, the call was inactive.
Still for that read-out and setting: the entry for `CC(C)(CO)COC(=O)C(C)(C)CO` is “inactive”.
Regarding `CCCC/C=C/C=C\C=O`, the AC50 is 88.9 µM (active).
On the same count and under the same terms, to `C=C(C)C(=O)OCC(O)COc1ccc(C(C)(C)c2ccc(OCC(O)COC(=O)C(=C)C)cc2)cc1` (stereo not drawn) belongs 30.3 µM (active).
On to `CCc1cccc(CC)c1`, for which the call was inactive.
On the same count and under the same terms, to `CN1CCN(C)CC1` belongs “inactive”.
Take `O=C(O)c1cc(O)c2ccccc2c1O`: the AC50 was 26 µM (active).
On the same count and under the same terms, to `CC(=O)OC1CCCCC1` belongs 40.3 µM (active).
